Compound activity deposited in PubChem by National Center for Advancing Translational Sciences (NCATS).
A selection: hits, their analogues and other compounds. The true share with any hit is near 18%.
DT40 TDP1 CPT = growth inhibition of DT40 Tdp1-/-;hTDP1 cells with camptothecin (screen for TDP1 inhibitors). Potency, µM (highest dose often 46.2 µM), for inactives: at the top dose activity change, negative = growth inhibition, most hits filed as inhibitors. 420,000 compounds, 12% hits. chicken DT40 Tdp1-/-;hTDP1 cells + 20 nM CPT, ATP luminescence, 48 h; also: potency is read from the fitted curve at half-maximal effect; nearly all actives have a fitted effect of over 55% in size
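Chicken DT40 Tdp1-/- cells complemented with human TDP1, 400 cells/well, exposed to compounds plus 20 nM camptothecin for at least 48 h at 37 C; viability read as ATP content by CellTiter-Glo luminescence.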
DT40 TDP1 no CPT = qHTS for Inhibitors of human tyrosyl-DNA phosphodiesterase 1 (TDP1): qHTS in cells in absence of CPT. DT40 Tdp1-/- hTDP1 cells, no CPT, ATP luminescence, 48 h. Potency, µM (doses to about 46.2 µM), inactives show at the top dose activity change, negative = growth inhibition, usual class: inhibitors. 420,000 compounds, 15% hits. AID 686978, 2013; also: potency is read from the fitted curve at half-maximal effect; nearly all actives have a fitted effect of over 55% in size
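Chicken DT40 Tdp1-/- cells complemented with human TDP1, screened without camptothecin (DMSO vehicle only), 400 cells/well. Compounds pin-transferred, cells incubated at 37 °C for at least 48 hr. Growth read as ATP-dependent luminescence (CellTiter-Glo, 30 min at RT).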
Six1-Eya2 inh = inhibitors of human Six1/Eya2 interaction; Q15475+O00167; AlphaScreen GST-Six1/His-Eya2 binding, biochemical; stronger effect = lower value; activity change, % (no concentration beside the values); 360,000 compounds, 0.56% hits; AID 651725; in the data active = activity change below about -65%; inconclusive = mostly about -30% to -63%
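Homogeneous AlphaScreen proximity assay pairing GST-Six1 with His-tagged Eya2 (added as 5X mix: 250 nM and 500 nM) in 50 mM Tris pH 8.0, 300 mM NaCl, 1 mM TCEP. Glutathione donor and nickel acceptor beads; 1 h, 37 °C, dark.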
TDP1 block = inhibitors of human tyrosyl-DNA phosphodiesterase TDP1. recombinant TDP1, AlphaScreen DNA substrate cleavage. Potency, µM (highest dose often 130 µM), for inactives: at the top dose activity change, negative = inhibition, usual class: inhibitors. AID 485290. Q9NUW8. 350,000 compounds, 0.28% hits; also: potency is read from the fitted curve at half-maximal effect; nearly all actives have a fitted effect of over 40% in size
Target sequence (Q9NUW8 whole entry, looked up): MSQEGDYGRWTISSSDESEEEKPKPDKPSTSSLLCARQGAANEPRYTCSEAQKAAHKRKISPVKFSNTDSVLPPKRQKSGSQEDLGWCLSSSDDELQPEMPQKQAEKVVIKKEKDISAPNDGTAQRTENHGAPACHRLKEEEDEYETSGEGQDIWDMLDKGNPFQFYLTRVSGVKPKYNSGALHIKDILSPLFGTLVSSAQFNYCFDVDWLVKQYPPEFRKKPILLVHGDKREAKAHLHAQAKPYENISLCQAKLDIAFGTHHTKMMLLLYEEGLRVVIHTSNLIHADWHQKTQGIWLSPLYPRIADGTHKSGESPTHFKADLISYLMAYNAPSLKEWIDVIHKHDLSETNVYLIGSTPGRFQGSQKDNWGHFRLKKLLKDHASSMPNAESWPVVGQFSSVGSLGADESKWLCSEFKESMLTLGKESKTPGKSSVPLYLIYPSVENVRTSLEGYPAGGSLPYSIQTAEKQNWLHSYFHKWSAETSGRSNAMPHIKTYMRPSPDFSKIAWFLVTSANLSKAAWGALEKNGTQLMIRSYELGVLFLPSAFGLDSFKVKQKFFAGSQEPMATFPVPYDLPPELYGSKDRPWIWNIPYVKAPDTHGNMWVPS
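Recombinant human Tdp1 (E. coli-expressed, 1 nM final) preincubated with compounds 15 min at room temperature, then 5'-biotin/3'-phosphotyrosine-FITC DNA substrate (15 nM final) added for 5 min. AlphaScreen beads (10 ug/ml final) added 10 min; cleavage lowers signal.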
IL-1B inflam inh = inflammasome signaling inhibition, IL-1 beta readout. THP-1 LPS/ATP IL-1B secretion, AlphaLISA, 16 h; stronger effect = lower value. activity change, % at 57.5 µM. 360,000 compounds, 4.7% hits; in the data active = activity change below about -50%; inconclusive = mostly about -30% to -49%
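Secreted IL-1B measured by AlphaLISA bead assay after 16 h compound exposure of THP-1 cells; compounds (final up to 57.5 uM) added 1 h before LPS (250 ng/mL) and ATP (1.25 mM) stimulation; lower signal means less secretion.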
CtBP-E1A inh = blocks the CtBP interaction with E1A | AlphaScreen GST-E1A/His-CtBP binding, 1536-well; stronger effect = lower value | activity change, % (test concentration not listed) | 340,000 compounds, 0.49% hits; in the data active = activity change below about -65%; inconclusive = mostly about -30% to -63%
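AlphaScreen with 125 nM GST-E1A and 125 nM His-CtBP (5X stocks) in Tris pH 8.0, 300 mM NaCl, BSA, Tween 20, TCEP. Compounds preincubated 2 h at 37 deg C, then glutathione donor/nickel acceptor beads added for 1 h at 37 deg C in dark.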
The depositor's hits bear a star; [ ] = remark or other dose. Unless noted, calls follow the shape of the dose curve; as a rule, active = well fitted curve in the direction sought with a large enough effect; inconclusive = small, poorly fitted or top-dose-only effect, or another doubt; inactive = no such curve, though single readings can be large; an effect the other way counts as inactive or inconclusive. % is scaled to controls: 0 for no effect and ±100 for the full control effect.

For COc1ccc(OC)c(S(=O)(=O)ON2C(=O)c3ccccc3C2=O)c1 the results were DT40 TDP1 CPT 2.3µM*, DT40 TDP1 no CPT 1.5µM*, Six1-Eya2 inh -11, IL-1B inflam inh -13 and CtBP-E1A inh 1.
For Cc1cccc(Cn2cnc3c(nnn3Cc3ccc(Cl)cc3)c2=O)c1 the results were DT40 TDP1 CPT inconclusive, DT40 TDP1 no CPT 16µM*, Six1-Eya2 inh 23, TDP1 block -2%, IL-1B inflam inh 0 and CtBP-E1A inh 34.
`O=C1NC(=S)S/C1=C\c1cccc([N+](=O)[O-])c1` gave DT40 TDP1 CPT inconclusive, DT40 TDP1 no CPT 13µM*, Six1-Eya2 inh -14, IL-1B inflam inh 22 and CtBP-E1A inh -13.
For Clc1cccc(CN2C3=NCCCN3c3ccccc32)c1 the results were DT40 TDP1 CPT inconclusive, DT40 TDP1 no CPT inconclusive, Six1-Eya2 inh 3, IL-1B inflam inh -17 and CtBP-E1A inh 2.
Screening O=C(NCC1CCCO1)C(c1cccnc1)N(C(=O)Cc1cccs1)c1cccnc1 (configuration not stated) returned DT40 TDP1 CPT -5%, DT40 TDP1 no CPT -9%, Six1-Eya2 inh -2, TDP1 block 5%, IL-1B inflam inh 6 and CtBP-E1A inh 9.
`CCn1cc(C(=O)O)c(=O)c2cc(F)c(N3CCN(C(=S)NC(=O)c4ccc(OC)cc4)CC3)cc21` gave DT40 TDP1 CPT inconclusive, DT40 TDP1 no CPT inconclusive, Six1-Eya2 inh 2, TDP1 block 79µM* and IL-1B inflam inh 13.
`CCOc1ccc(NC(=O)NC(C)c2c(-n3cccc3)sc3c2CCN(CC)C3)cc1` (configuration not stated) gave DT40 TDP1 CPT 21µM*, DT40 TDP1 no CPT 18µM* and TDP1 block 1%.
`CCN(CC(=O)Nc1c(F)cccc1F)C(=O)c1ccc2ncsc2c1` gave DT40 TDP1 CPT 13%, DT40 TDP1 no CPT 9%, Six1-Eya2 inh 3, IL-1B inflam inh 18 and CtBP-E1A inh 2.
Screening CCN(CC)S(=O)(=O)c1ccc(NC2c3ccccc3C(=O)N2c2ccc(C)cn2)cc1 (configuration not stated) returned DT40 TDP1 CPT inconclusive, DT40 TDP1 no CPT inconclusive, Six1-Eya2 inh 2, TDP1 block 0%, IL-1B inflam inh 11 and CtBP-E1A inh 5.
Screening Cc1ccccc1-c1ccc(/C=C2/SC(N3CCOCC3)=NC2=O)o1 returned DT40 TDP1 CPT 2.9µM*, DT40 TDP1 no CPT 7.3µM*, Six1-Eya2 inh -7, IL-1B inflam inh -76* and CtBP-E1A inh -24.
For CC1CCCCN1CCCNC(=O)c1ccc(NC(=O)C2=CSCCO2)cc1 (configuration not stated) the results were DT40 TDP1 CPT 3%, DT40 TDP1 no CPT -6%, Six1-Eya2 inh 1, TDP1 block -9% and IL-1B inflam inh -5.
Screening CCn1c(/C=C/c2ccccc2C)nc2ccccc2c1=O returned DT40 TDP1 CPT inconclusive, DT40 TDP1 no CPT inconclusive, Six1-Eya2 inh -13, TDP1 block -3%, IL-1B inflam inh -9 and CtBP-E1A inh 1.
Cc1ccc([N+](=O)[O-])cc1S(=O)(=O)N1CCn2cccc2C1c1ccc(F)c(F)c1 (configuration not stated) was read as DT40 TDP1 CPT inconclusive, DT40 TDP1 no CPT inconclusive and TDP1 block 5%.
`Cc1ccc(NS(=O)(=O)c2ccc3c(c2)CCN3C(=O)C2CC2)c(C)c1` gave DT40 TDP1 CPT inconclusive, DT40 TDP1 no CPT 21µM* and TDP1 block 0%.
For O=C(O)c1ccccc1N/N=C/C1=C(N2CCOCC2)C(=C\c2ccccc2)/CC1 the results were DT40 TDP1 CPT 21µM*, DT40 TDP1 no CPT 12µM*, Six1-Eya2 inh 0, TDP1 block -1%, IL-1B inflam inh 17 and CtBP-E1A inh -2.
`COc1ccc(CCNC(=O)COc2ccc3c(C)cc(=O)oc3c2)cc1OC` gave DT40 TDP1 CPT inconclusive, DT40 TDP1 no CPT 13µM*, Six1-Eya2 inh 1, IL-1B inflam inh -14 and CtBP-E1A inh 15.
For Cc1nn(-c2ccc(F)cc2)c(-n2cccc2)c1C(=O)N1CCN(c2ccccc2F)CC1 the results were TDP1 block 0%.
For Cc1nc2ncccn2c1-c1csc(Nc2cccc(C(=O)O)c2)n1 the results were DT40 TDP1 CPT -2%, DT40 TDP1 no CPT -7%, Six1-Eya2 inh inconclusive, IL-1B inflam inh 19 and CtBP-E1A inh -29.
Screening Cc1ccc(C(=O)Nc2cccc(-c3nc(CNC(=O)c4ccc5ccccc5n4)c(C)o3)c2)s1 returned DT40 TDP1 CPT inconclusive and DT40 TDP1 no CPT 16µM*.
Screening CCOC(=O)c1[nH]c2ccc(OCC)cc2c1NC(=O)CN1CCN(c2ccccn2)CC1 returned DT40 TDP1 CPT inconclusive, DT40 TDP1 no CPT 16µM*, Six1-Eya2 inh -12, TDP1 block 6%, IL-1B inflam inh -12 and CtBP-E1A inh -23.
`COc1cccc(NC(=O)COC(=O)c2cccnc2)c1` gave DT40 TDP1 CPT -4%, DT40 TDP1 no CPT -20%, Six1-Eya2 inh 2, TDP1 block 4%, IL-1B inflam inh 18 and CtBP-E1A inh 0.
COc1cc(OC)c(OC)cc1/C=N/NC(=O)c1cnccn1 was read as DT40 TDP1 CPT -5%, DT40 TDP1 no CPT -12%, Six1-Eya2 inh -7, TDP1 block 6%, IL-1B inflam inh -5 and CtBP-E1A inh 0.
For Cc1ccccc1-n1c(=O)c2ccccc2n2nnnc12 the results were DT40 TDP1 CPT 1%, DT40 TDP1 no CPT -4%, Six1-Eya2 inh 8, TDP1 block 6%, IL-1B inflam inh 25 and CtBP-E1A inh 13.
For O=C(CSc1n[nH]c(=O)[nH]c1=O)N/N=C/C=C/c1ccccc1 the results were DT40 TDP1 CPT 3%, DT40 TDP1 no CPT -5%, Six1-Eya2 inh 2 and IL-1B inflam inh -10.
Screening COC(=O)[C@@]12C[C@@H](CC(=O)NCc3ccc(C)o3)C(=O)N(CCc3ccc(OC)c(OC)c3)C1=CCC(C)(C)C2 returned DT40 TDP1 CPT 9.2µM*, DT40 TDP1 no CPT 8.2µM*, Six1-Eya2 inh 3, IL-1B inflam inh inconclusive and CtBP-E1A inh -1.
Screening CC1(C)CC2CC(C)(CN2C(=O)COC(=O)c2ccc(O)cc2O)C1 (configuration not stated) returned DT40 TDP1 CPT 3%, DT40 TDP1 no CPT -1%, Six1-Eya2 inh -1, TDP1 block 7.9µM*, IL-1B inflam inh 2 and CtBP-E1A inh -1.
